# Experimental data: PubChem BioAssay (NCATS)
# Records with an inconclusive call do not appear. Entries that show only a call come without a potency. Activity calls are given as the source filed them. Unless noted, calls come from the whole dose curve; as a rule, active = well fitted curve in the direction sought with a large enough effect; inconclusive = small, poorly fitted or top-dose-only effect, or another doubt; inactive = no such curve, though single readings can be large; an effect the other way counts as inactive or inconclusive.
# Experiments:
# [1] = AP1 Signaling Pathway (AID 357; active = well fitted curve in either direction with a large enough effect, not every such curve was filed as active;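 note: ME-180 reporter cells stimulated with EGF at its EC50 level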)
# Summary of the method: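 Beta-lactamase reporter under AP-1 response element, ME-180 background. Stimulus: EC50 EGF. Compound exposure 5 h, 37 °C. Detection: CCF4, 2.5 h RT, 460/530 nm. Values: AC50 from titration.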
# [2] = target: Cytochrome P450 1A2 (Homo sapiens) (UniProt P05177); experiment: p450-cyp1a2 (AID 410; calls by dose curve)
# Chain of Cytochrome P450 1A2 (Homo sapiens) (P05177 whole entry, looked up): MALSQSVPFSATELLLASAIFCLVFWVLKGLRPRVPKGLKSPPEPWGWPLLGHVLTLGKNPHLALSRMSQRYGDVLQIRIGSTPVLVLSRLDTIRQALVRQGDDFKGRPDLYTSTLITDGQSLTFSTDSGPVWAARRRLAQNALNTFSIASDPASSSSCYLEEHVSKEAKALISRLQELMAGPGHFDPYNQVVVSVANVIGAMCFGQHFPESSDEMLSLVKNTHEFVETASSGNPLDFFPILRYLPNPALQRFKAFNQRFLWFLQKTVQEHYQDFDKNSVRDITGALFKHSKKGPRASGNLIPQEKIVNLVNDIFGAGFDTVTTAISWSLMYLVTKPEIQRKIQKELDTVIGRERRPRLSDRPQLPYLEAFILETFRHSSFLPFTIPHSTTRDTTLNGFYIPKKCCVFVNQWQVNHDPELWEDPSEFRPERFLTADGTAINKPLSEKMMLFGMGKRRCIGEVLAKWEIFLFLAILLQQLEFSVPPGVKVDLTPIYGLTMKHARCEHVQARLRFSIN
# Summary of the method: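 Human CYP1A2 (20nM) demethylated Luciferin-ME at its Km (100uM) in 100mM KPO4. After 10 min compound preincubation, NADPH regeneration ran the reaction 60 min at room temperature. Luciferin was read by luminescence, normalized to 57 uM furafylline.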
# [3] = NFAT Signaling Pathway (AID 444; active = well fitted curve in either direction with a large enough effect, not every such curve was filed as active;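 note: carbachol stimulus at about its EC50 of 1 µM final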); details: Jurkat NFAT-bla M1, carbachol, beta-lactamase ratio, 5 h; at 17.2 µM (top of the series) unless noted
# Summary of the method: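 Jurkat cells carrying an NFAT-driven β-lactamase reporter and co-transfected muscarinic M1 receptor were treated with compound plus carbachol (1 uM final, an EC50 level) for 5 h at 37 °C. CCF4 loading followed for 1 h at RT; 460/530 nm ratio gave %activity.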
# [4] = Stat Signaling Pathway (AID 446; active = well fitted curve in either direction with a large enough effect, not every such curve was filed as active;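 note: ME-180 cervical cancer cells given 40 pM IL-6 alongside compound; SIE-controlled beta-lactamase reporter measured as 460/530 nm FRET emission ratio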)
# Summary of the method: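 ME-180 cells carrying a SIE-driven beta-lactamase reporter are stimulated with 40 pM IL-6 for 5 h at 37C in the presence of compound. The 460/530 nm FRET substrate ratio is read after 2.5 h at RT. Data are normalised to 300 pM IL-6 and to 125 nM JAK inhibitor controls.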
# [5] = target: Glucocorticoid receptor (Homo sapiens) (UniProt P04150); experiment: GR-GFP Redistribution (AID 450;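 active = compounds whose dose series gives a full or clear partial fitted curve of increased nuclear translocation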; note: potency is the fitted concentration of half-maximal effect); details: U2OS GR-GFP nuclear translocation, laser cytometry, 2 h
# Chain of Glucocorticoid receptor (Homo sapiens) (P04150 whole entry, looked up, the tested form may be a part): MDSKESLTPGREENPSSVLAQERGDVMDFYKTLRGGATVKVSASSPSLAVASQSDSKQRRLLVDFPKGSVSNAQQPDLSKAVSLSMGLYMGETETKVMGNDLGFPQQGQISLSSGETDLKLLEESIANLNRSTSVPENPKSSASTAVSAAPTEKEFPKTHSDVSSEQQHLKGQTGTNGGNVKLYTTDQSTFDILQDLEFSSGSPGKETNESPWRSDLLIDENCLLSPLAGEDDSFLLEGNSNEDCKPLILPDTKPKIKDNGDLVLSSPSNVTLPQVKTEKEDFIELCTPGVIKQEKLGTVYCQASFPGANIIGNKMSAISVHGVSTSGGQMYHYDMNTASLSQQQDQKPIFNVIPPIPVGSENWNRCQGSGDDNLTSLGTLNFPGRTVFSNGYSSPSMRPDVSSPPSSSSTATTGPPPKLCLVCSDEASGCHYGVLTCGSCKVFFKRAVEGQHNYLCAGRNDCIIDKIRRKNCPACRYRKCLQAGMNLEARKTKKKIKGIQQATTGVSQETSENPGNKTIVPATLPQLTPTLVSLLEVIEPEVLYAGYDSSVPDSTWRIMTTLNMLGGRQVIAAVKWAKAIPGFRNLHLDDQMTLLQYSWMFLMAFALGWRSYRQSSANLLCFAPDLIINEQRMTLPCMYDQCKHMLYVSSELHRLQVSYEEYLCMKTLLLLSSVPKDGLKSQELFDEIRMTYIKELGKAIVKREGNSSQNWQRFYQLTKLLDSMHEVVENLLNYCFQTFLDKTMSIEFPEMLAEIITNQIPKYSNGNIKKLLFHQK
# [6] = target: Glucocorticoid receptor (Homo sapiens) (UniProt P04150); experiment: GR-EFC Redistribution (AID 451; calls by dose curve; note: potency is the fitted concentration of half-maximal effect); details: CHO-K1 GR-EFC translocation, beta-gal luminescence, 2 h
# Summary of the method: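 CHO-K1 cells stably expressing nuclear-localized β-gal enzyme acceptor and GR fused C-terminally to the enzyme donor fragment; ligand-driven nuclear translocation restores β-gal by complementation. Compounds titrated up to 46 uM final, 2 h at 37 °C; luminescence read.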
# [7] = qHTS Assay for Lipid Storage Modulators (AID 1519; calls by dose curve); details: Drosophila S3 cells, BODIPY lipid droplet/cell ratio, laser cytometry, cells loaded with oleic acid; for activity change, negative = inhibition: at 25.7 µM (top of the series)
# Summary of the method: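 Cells seeded at 5,000 per well were treated with compounds over a concentration series and loaded with oleic acid (400 uM, as added). Lipid droplet fluorescence (488 nm excitation, 500-530 nm channel) was read by laser-scanning cytometry and normalized to 20 uM Triacsin C.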
# [8] = target: Ubiquitin carboxyl-terminal hydrolase 1 (Homo sapiens) (UniProt O94782); experiment: Inhibitors of USP1/UAF1: Pilot qHTS (AID 504865);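 note: rhodamine fluorescence freed from ubiquitin-rhodamine substrate followed over time; top concentration of the series differs between compounds; nearly all actives have a fitted effect of over 35% in size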
# Chain of Ubiquitin carboxyl-terminal hydrolase 1 (Homo sapiens) (O94782 whole entry, looked up): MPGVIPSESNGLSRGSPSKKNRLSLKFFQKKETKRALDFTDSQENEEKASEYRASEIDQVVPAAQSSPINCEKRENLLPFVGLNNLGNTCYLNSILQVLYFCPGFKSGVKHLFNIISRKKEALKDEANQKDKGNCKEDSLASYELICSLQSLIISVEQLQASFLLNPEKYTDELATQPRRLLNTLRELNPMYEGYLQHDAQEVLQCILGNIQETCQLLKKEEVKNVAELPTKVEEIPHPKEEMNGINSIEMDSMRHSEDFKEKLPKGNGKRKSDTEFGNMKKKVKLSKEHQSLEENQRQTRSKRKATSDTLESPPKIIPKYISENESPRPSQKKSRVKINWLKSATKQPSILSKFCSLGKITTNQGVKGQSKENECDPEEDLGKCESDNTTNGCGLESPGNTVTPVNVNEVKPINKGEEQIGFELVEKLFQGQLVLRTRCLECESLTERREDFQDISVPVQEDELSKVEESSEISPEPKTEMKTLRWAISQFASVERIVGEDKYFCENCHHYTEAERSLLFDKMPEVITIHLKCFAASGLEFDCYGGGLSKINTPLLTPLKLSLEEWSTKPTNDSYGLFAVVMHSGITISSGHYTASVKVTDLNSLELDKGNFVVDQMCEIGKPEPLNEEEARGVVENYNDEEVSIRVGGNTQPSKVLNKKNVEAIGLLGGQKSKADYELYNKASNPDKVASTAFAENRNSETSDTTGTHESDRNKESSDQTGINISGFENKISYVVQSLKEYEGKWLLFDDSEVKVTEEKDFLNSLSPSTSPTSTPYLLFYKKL
# Summary of the method: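 Deubiquitinase activity followed as kinetic rhodamine fluorescence release from 150 nM Ub-Rho. 1 nM USP1/UAF1 with compound, after 15 min room-temperature preincubation, in HEPES pH 7.8 buffer containing TCEP, EDTA, BSA and Tween-20.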
# [9] = target: Mitogen-activated protein kinase 10 (Mus musculus) (UniProt Q61831); experiment: JNK3 AlphaScreen Assay (AID 530; active = well fitted curve in either direction with a large enough effect, not every such curve was filed as active;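 note: kinase came from lysate of stimulated human HepG2 cells; signal reports phosphorylation of biotinylated GST-cJun 1-79 at Ser73 with 10 µM ATP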)
# Summary of the method: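 JNK3 came from HepG2 lysates pre-activated with IL-1beta and TNF-alpha and phosphorylated biotinylated GST-cJun (1-79) at 10 uM ATP, pH 7.6, room temperature. Compounds were titrated. AlphaScreen signal used anti-phospho-cJun (Ser73) antibody.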
# [10] = target: 3',5'-cyclic-AMP phosphodiesterase 4B (Homo sapiens) (UniProt Q07343); experiment: qHTS Assay for Inhibitors of PDE-IV (AID 607; active = well fitted activation curve with a large enough effect in the main read-out, with a control signal flat, not every such curve was filed as active)
# Chain of 3',5'-cyclic-AMP phosphodiesterase 4B (Homo sapiens) (Q07343 whole entry, looked up): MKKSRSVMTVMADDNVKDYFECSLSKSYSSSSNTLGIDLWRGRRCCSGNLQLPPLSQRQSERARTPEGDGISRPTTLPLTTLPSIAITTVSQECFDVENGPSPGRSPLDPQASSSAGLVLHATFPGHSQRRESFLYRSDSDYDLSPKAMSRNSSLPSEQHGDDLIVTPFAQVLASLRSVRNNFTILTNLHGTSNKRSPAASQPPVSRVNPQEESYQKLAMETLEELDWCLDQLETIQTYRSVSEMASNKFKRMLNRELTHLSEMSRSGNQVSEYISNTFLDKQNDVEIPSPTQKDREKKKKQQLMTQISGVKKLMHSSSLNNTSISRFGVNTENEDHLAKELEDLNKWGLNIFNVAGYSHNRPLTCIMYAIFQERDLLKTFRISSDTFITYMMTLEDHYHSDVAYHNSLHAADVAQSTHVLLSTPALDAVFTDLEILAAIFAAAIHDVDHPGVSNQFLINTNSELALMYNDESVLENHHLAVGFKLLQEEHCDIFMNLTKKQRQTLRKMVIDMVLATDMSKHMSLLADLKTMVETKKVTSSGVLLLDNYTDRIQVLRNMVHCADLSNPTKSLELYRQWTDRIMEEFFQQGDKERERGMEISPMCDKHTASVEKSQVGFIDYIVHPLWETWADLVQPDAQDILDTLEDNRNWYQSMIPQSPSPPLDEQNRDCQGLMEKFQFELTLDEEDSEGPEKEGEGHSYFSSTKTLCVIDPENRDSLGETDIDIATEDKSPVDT
# Summary of the method: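 HEK293 ACTOne cells with CNG channel (1000/well), endogenous PDE4; membrane potential dye, compounds up to 22.9 uM final. Fluorescence Ex 535/Em 590; RO 20-1724 (100 uM final) as reference.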
# [11] = target: ATP-dependent 6-phosphofructokinase (Trypanosoma brucei brucei) (UniProt O15648); experiment: qHTS Assay to Find Inhibitors of T. brucei phosphofructokinase: hit validation (AID 492961);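 note: luminescence reports ADP formed as PFK phosphorylates fructose-6-phosphate with ATP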
# Chain of ATP-dependent 6-phosphofructokinase (Trypanosoma brucei brucei) (O15648 whole entry, looked up): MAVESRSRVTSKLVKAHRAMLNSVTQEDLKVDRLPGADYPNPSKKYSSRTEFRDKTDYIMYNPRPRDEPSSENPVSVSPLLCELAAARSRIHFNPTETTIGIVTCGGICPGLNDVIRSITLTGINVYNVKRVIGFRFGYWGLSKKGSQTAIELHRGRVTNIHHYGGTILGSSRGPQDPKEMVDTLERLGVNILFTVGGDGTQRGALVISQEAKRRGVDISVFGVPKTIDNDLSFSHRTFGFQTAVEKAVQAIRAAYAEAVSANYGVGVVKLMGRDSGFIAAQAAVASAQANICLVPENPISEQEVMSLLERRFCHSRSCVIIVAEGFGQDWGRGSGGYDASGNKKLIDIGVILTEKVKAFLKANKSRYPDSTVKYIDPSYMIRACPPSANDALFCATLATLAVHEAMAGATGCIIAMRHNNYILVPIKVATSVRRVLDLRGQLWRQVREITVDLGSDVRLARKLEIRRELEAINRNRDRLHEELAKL
# Summary of the method: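 Reaction: 0.1 M triethanolamine pH 8.0, 5 mM MgCl2, F6P 0.5 mM, ATP 0.1 mM, PFK 1.25 nM, 45 min RT. Read-out: ADP-Glo luminescence. Analysis: concentration-response fits, classed by r2 and efficacy.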
# [12] = target: Luciferin 4-monooxygenase (Photinus pyralis) (UniProt P08659); experiment: Biochemical firefly luciferase enzyme assay for NPC (AID 624030);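 note: purified P. pyralis luciferase at 10 nM with luciferin and ATP substrate; nearly all actives have a fitted effect of over 70% in size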
# Chain of Luciferin 4-monooxygenase (Photinus pyralis) (P08659 whole entry, looked up): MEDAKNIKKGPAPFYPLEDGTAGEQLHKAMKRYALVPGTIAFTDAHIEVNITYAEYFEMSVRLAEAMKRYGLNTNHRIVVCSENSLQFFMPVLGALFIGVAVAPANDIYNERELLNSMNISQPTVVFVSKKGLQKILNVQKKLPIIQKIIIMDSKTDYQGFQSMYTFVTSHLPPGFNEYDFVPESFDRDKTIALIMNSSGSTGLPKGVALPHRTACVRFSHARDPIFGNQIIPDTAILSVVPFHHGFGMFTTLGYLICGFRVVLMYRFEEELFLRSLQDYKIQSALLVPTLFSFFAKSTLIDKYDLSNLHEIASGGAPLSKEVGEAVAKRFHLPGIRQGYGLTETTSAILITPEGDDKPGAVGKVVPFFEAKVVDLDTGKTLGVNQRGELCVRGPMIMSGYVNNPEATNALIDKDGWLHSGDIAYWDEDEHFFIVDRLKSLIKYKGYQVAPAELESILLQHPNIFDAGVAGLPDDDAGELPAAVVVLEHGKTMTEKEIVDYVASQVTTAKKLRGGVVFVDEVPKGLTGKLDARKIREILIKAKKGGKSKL
# Summary of the method: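 Counter-screen for direct inhibition of the luciferase enzyme by approved-drug library compounds, run at 10 nM enzyme in 50 mM Tris acetate (final). Luminescence was read within 5 min of enzyme-buffer addition and normalized to PTC124 versus DMSO (0%).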
# [13] = S16 Schwann cell PMP22 intronic element firefly luciferase assay (AID 624032); note: nearly all actives have a fitted effect of over 30% in size
# Summary of the method: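 Rat S16 Schwann cells stably carrying a PMP22 intronic element-driven Fluc reporter were seeded overnight, then exposed to compounds for 24 h at 37 °C. Luminescence was normalized to PTC124 (positive control) and DMSO (0% activity).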
# [14] = qHTS profiling for inhibitors of Plasmodium falciparum proliferation (AID 504749); note: nearly all actives have a fitted effect of over 60% in size; note: potency is the fitted concentration of half-maximal effect; details: P. falciparum in erythrocytes, SYBR Green DNA, 72 h
# Summary of the method: (§1)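 P. falciparum-infected erythrocytes (0.3% parasitemia, 2.5% hematocrit final) were exposed to compounds for 72 h at 37 C in 5% CO2, then lysed with SYBR Green buffer overnight at room temperature; parasite DNA fluorescence was normalized to artemisinin and DMSO controls.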
# [15] = system: CP191; experiment: as above; details: P. falciparum in erythrocytes, SYBR Green DNA, 72 h; series mostly up to 12.8 µM
# Summary of the method: as §1
# [16] = system: CP217; experiment: as above; details: P. falciparum in erythrocytes, SYBR Green DNA, 72 h; series mostly up to 12.8 µM
# Summary of the method: as §1
# [17] = system: CP250; experiment: as above; details: P. falciparum in erythrocytes, SYBR Green DNA, 72 h; series mostly up to 12.8 µM
# Summary of the method: as §1
# [18] = system: FAB9; experiment: as above; details: P. falciparum in erythrocytes, SYBR Green DNA, 72 h; series mostly up to 12.8 µM
# Summary of the method: as §1
# [19] = system: JCK; experiment: as above; details: P. falciparum in erythrocytes, SYBR Green DNA, 72 h; series mostly up to 12.8 µM
# Summary of the method: as §1
# [20] = system: CP256; experiment: as above; details: P. falciparum in erythrocytes, SYBR Green DNA, 72 h; series mostly up to 12.8 µM
# Summary of the method: as §1
# [21] = measured here: cell count channel max response
# [22] = measured here: lipid channel max response
# [23] = at 12.8 µM (top of the series), parasite line A
smiles,measurement,setting,value
CC(C)(CS)C(=O)N1CCC[C@H]1C(=O)O,outcome,[1],inactive
same,Potency,[2],inactive
same,"activity change, negative = inhibition",[3],-3.44% (inactive)
same,outcome,[4],inactive
same,Potency,[5],> 20.6 µM (inactive)
same,Potency,[6],> 20.6 µM (inactive)
same,"activity change, negative = inhibition",[7],1% (inactive)
same,max response,[7]; [21],2.97%
same,max response,[7]; [22],4.64%
same,Potency,[8],inactive
CCC(=O)O[C@@H]1[C@H](C)O[C@H](O[C@H]2[C@@H](N(C)C)[C@H](O)[C@@H](O[C@@H]3[C@@H](CC=O)C[C@@H](C)[C@@H](O)/C=C\C=C/C[C@@H](C)OC(=O)C[C@@H](OC(=O)CC)[C@H]3OC)O[C@H]2C)C[C@]1(C)O,outcome,[1],inactive
same,Potency,[2],inactive
same,"activity change, negative = inhibition",[3],3.96% (inactive)
same,outcome,[4],inactive
same,Potency,[5],> 20.6 µM (inactive)
same,Potency,[6],> 20.6 µM (inactive)
same,Potency,[9],inactive
same,outcome,[10],inactive
same,"activity change, negative = inhibition",[7],-0.346% (inactive)
same,max response,[7]; [21],-5.96%
same,max response,[7]; [22],-6.47%
same,outcome,[11],inactive
same,Potency,[12],inactive
same,Potency,[13],inactive
same,"activity, negative = inhibition",[14]; [23],-18.8% (inactive)
same,"activity, negative = inhibition","[14]; at 12.8 µM (top of the series), parasite line B",-28.9% (inactive)
same,Potency,[15],inactive
same,Potency,[16],inactive
same,Potency,[17],inactive
same,Potency,[18],inactive
same,Potency,[19],inactive
COc1cc2nc(N3CCN(C(=O)[C@@H]4CCCO4)CC3)nc(N)c2cc1OC,outcome,[1],inactive
same,Potency,[2],inactive
same,"activity change, negative = inhibition",[3],12.6% (inactive)
same,outcome,[4],inactive
same,Potency,[5],> 20.6 µM (inactive)
same,Potency,[6],> 20.6 µM (inactive)
same,Potency,[9],inactive
same,outcome,[10],inactive
same,"activity change, negative = inhibition",[7],2.61% (inactive)
same,max response,[7]; [21],-3.95%
same,max response,[7]; [22],-0.955%
same,outcome,[11],inactive
same,Potency,[8],inactive
same,Potency,[12],inactive
same,Potency,[13],inactive
same,"activity, negative = inhibition","[14]; at 28.7 µM (top of the series), parasite line A",10.8% (inactive)
same,"activity, negative = inhibition","[14]; at 28.7 µM (top of the series), parasite line B",8.54% (inactive)
same,Potency,[15],inactive
same,Potency,[16],inactive
same,Potency,[17],inactive
same,Potency,[20],inactive
same,Potency,[18],inactive
same,Potency,[19],inactive
CNC[C@H](O)c1ccc(OC(=O)C(C)(C)C)c(OC(=O)C(C)(C)C)c1,outcome,[1],inactive
same,Potency,[2],inactive
same,"activity change, negative = inhibition",[3],1.95% (inactive)
same,outcome,[4],inactive
same,Potency,[5],> 20.6 µM (inactive)
same,Potency,[6],> 20.6 µM (inactive)
same,Potency,[9],inactive
same,outcome,[10],inactive
same,"activity change, negative = inhibition",[7],0.431% (inactive)
same,max response,[7]; [21],14.1%
same,max response,[7]; [22],16.1%
same,outcome,[11],inactive
same,Potency,[12],inactive
same,"activity, negative = inhibition",[14]; [23],-7.03% (inactive)
same,Potency,[15],inactive
same,Potency,[16],inactive
same,Potency,[17],inactive
same,Potency,[20],10 µM (active)
same,Potency,[18],inactive
same,Potency,[19],inactive
O=C1O[C@H](CN2CCOCC2)CN1/N=C\c1ccc([N+](=O)[O-])o1,outcome,[1],inactive
same,Potency,[2],inactive
same,"activity change, negative = inhibition",[3],-16.1% (inactive)
same,outcome,[4],inactive
same,Potency,[5],> 20.6 µM (inactive)
same,Potency,[6],> 20.6 µM (inactive)
same,Potency,[9],inactive
same,outcome,[10],inactive
same,"activity change, negative = inhibition",[7],-9.12% (inactive)
same,max response,[7]; [21],-19.2%
same,max response,[7]; [22],-26.5%
same,outcome,[11],inactive
same,Potency,[8],inactive
same,Potency,[12],inactive
same,Potency,[13],inactive
same,Potency,[15],inactive
same,Potency,[16],inactive
same,Potency,[17],inactive
same,Potency,[20],inactive
same,Potency,[18],inactive
same,Potency,[19],inactive
